{
  "source": "paper PMC11995724",
  "about": "“Antibiotic target discovery by integrated phenotypic and activity-based profiling of electrophilic fragments” (Cell chemical biology, 2025)",
  "note": "Out of some 3,200 compounds screened, about 110 (3.4%) showed an effect of 50% or more. The sample as a whole holds a higher share of strong results than the screen did.",
  "data": [
    {"tested_on": "T1, V. cholerae SAD30", "T1 construct": "SAD30", "set-up": "species or system S. aureus MSSA476 (TSB) or V. cholerae SAD30 (LB); 384-well bacterial growth screen at 25 uM, OD600 relative to DMSO control", "conditions": "relative growth, OD600, LB; 25 µM; inhibitor", "units": {"% of control remaining": "%"}, "values": [
      {"smiles": "Cc1nc2n(n1)CCN(C(=O)C(C)Cl)C2", "note": "(stereo not drawn) [5-A04, 2-chloro-1-{2-methyl-5H,6H,7H,8H-[1,2,4]triazolo[1,5-a]pyrazin-7-yl}propan-1-one]", "% of control remaining": 108.438},
      {"smiles": "O=C(CCl)NCC(F)(F)c1cccnc1", "note": "[6-C21, 2-chloro-N-[2,2-difluoro-2-(pyridin-3-yl)ethyl]acetamide]", "% of control remaining": 97.8292},
      {"smiles": "O=C(CCl)Nc1cccc(S(=O)(=O)N2CCOCC2)c1", "note": "[4-P08, 2-chloro-N-[3-(morpholine-4-sulfonyl)phenyl]acetamide]", "% of control remaining": 121.458},
      {"smiles": "O=C(CCl)Cc1cccc(F)c1F", "note": "[10-K17, 1-chloro-3-(2,3-difluorophenyl)propan-2-one]", "% of control remaining": 0.1559},
      {"smiles": "Cc1c(Cl)cccc1NC(=O)C(C)Cl", "note": "(stereo not shown) [6-I10, 2-chloro-N-(3-chloro-2-methylphenyl)propanamide]", "% of control remaining": 83.2686},
      {"smiles": "Cc1ccc(SCCNC(=O)CCl)cc1", "note": "[4-K21, 2-chloro-N-{2-[(4-methylphenyl)sulfanyl]ethyl}acetamide]", "% of control remaining": 111.279},
      {"smiles": "Cc1cc(C(=O)C(C)Cl)c(C)n1Cc1ccco1", "note": "(stereo not shown) [10-E06, 2-chloro-1-{1-[(furan-2-yl)methyl]-2,5-dimethyl-1H-pyrrol-3-yl}propan-1-one]", "% of control remaining": 94.9153},
      {"smiles": "Cc1ccc(NC(=O)CCl)cc1[N+](=O)[O-]", "note": "[4-M13, 2-chloro-N-(4-methyl-3-nitrophenyl)acetamide]", "% of control remaining": 93.6813},
      {"smiles": "Cc1n[nH]c(C)c1C=C(C#N)C(=O)Nc1ccc(SC(F)F)cc1", "note": "[8-E08, 2-cyano-N-{4-[(difluoromethyl)sulfanyl]phenyl}-3-(3,5-dimethyl-1H-pyrazol-4-yl)prop-2-enamide]", "% of control remaining": 75.2549},
      {"smiles": "COc1ccc([N+](=O)[O-])cc1NC(=O)CCl", "note": "[4-P17, 2-chloro-N-(2-methoxy-5-nitrophenyl)acetamide]", "% of control remaining": 111.969},
      {"smiles": "C=CC(=O)NCC(=C)c1ccccc1", "note": "[2-B09, N-(2-phenylprop-2-en-1-yl)prop-2-enamide]", "% of control remaining": 87.2624},
      {"smiles": "CC(Cl)C(=O)Nc1ccc(S(=O)(=O)N2CCCCC2)cc1", "note": "(stereo not shown) [4-A12, 2-chloro-N-[4-(piperidine-1-sulfonyl)phenyl]propanamide]", "% of control remaining": 95.234},
      {"smiles": "CC(C)c1ccc(CCNC(=O)CCl)cc1", "note": "[6-I16, 2-chloro-N-{2-[4-(propan-2-yl)phenyl]ethyl}acetamide]", "% of control remaining": 91.9139},
      {"smiles": "C=CC(=O)NCc1ccc2oc(=O)n(C)c2c1", "note": "[2-L15, N-[(3-methyl-2-oxo-2,3-dihydro-1,3-benzoxazol-5-yl)methyl]prop-2-enamide]", "% of control remaining": 88.6519},
      {"smiles": "Cc1ccc(-n2c(C)cc(C(=O)CCl)c2C)cc1F", "note": "[10-C06, 2-chloro-1-[1-(3-fluoro-4-methylphenyl)-2,5-dimethyl-1H-pyrrol-3-yl]ethan-1-one]", "% of control remaining": 94.9153},
      {"smiles": "Cc1cc(=O)[nH]c(-c2cccc(NC(=O)C(C#N)=Cc3ccco3)c2)n1", "note": "[8-B10, 2-cyano-3-(furan-2-yl)-N-[3-(4-methyl-6-oxo-1,6-dihydropyrimidin-2-yl)phenyl]prop-2-enamide]", "% of control remaining": 79.4697},
      {"smiles": "O=C(CCl)N1CCC1c1cccc(F)c1", "note": "(stereo not shown) [5-K10, 2-chloro-1-[2-(3-fluorophenyl)azetidin-1-yl]ethan-1-one]", "% of control remaining": 86.5819},
      {"smiles": "CC(Cl)C(=O)N1CCN(Cc2ccc3ccccc3n2)CC1", "note": "(stereo not shown) [7-A15, 2-chloro-1-{4-[(quinolin-2-yl)methyl]piperazin-1-yl}propan-1-one]", "% of control remaining": 80.0925},
      {"smiles": "Cc1ccc(C)c(N2C(=O)C=CC2=O)c1", "note": "[10-F13, 1-(2,5-dimethylphenyl)-2,5-dihydro-1H-pyrrole-2,5-dione]", "% of control remaining": 31.3267},
      {"smiles": "O=C(CCl)c1ccc(Cl)c(Cl)c1", "note": "[10-L16, 2-chloro-1-(3,4-dichlorophenyl)ethan-1-one]", "% of control remaining": 0},
      {"smiles": "CN1c2ccccc2C(NC(=O)CCl)CS1(=O)=O", "note": "(stereo not shown) [7-L04, 2-chloro-N-(1-methyl-2,2-dioxo-3,4-dihydro-1H-2lambda6,1-benzothiazin-4-yl)acetamide]", "% of control remaining": 88.9476},
      {"smiles": "Cc1ccccc1N1C(=O)C=CC1=O", "note": "[10-J13, 1-(2-methylphenyl)-2,5-dihydro-1H-pyrrole-2,5-dione]", "% of control remaining": 23.0664},
      {"smiles": "N#CC(=Cc1ccc(O)cc1)C(=O)NCCc1c(F)cccc1F", "note": "[9-I16, 2-cyano-N-[2-(2,6-difluorophenyl)ethyl]-3-(4-hydroxyphenyl)prop-2-enamide]", "% of control remaining": 83.8205},
      {"smiles": "CCc1ccc(CC)c(C(=O)CCl)c1", "note": "[10-H14, 2-chloro-1-(2,5-diethylphenyl)ethan-1-one]", "% of control remaining": 95.8504},
      {"smiles": "O=C(CCl)Nc1cccc(S(=O)(=O)N=C2CCCCCN2)c1", "note": "[4-D08, N-{3-[(azepan-2-ylidene)sulfamoyl]phenyl}-2-chloroacetamide]", "% of control remaining": 107.656},
      {"smiles": "COc1ccc(C2CCCN2C(=O)CCl)c(OC)c1", "note": "(stereo not shown) [4-P22, 2-chloro-1-[2-(2,4-dimethoxyphenyl)pyrrolidin-1-yl]ethan-1-one]", "% of control remaining": 115.247},
      {"smiles": "CC(Cl)C(=O)Nc1ccc(SC(F)F)cc1", "note": "(stereo not shown) [4-L09, 2-chloro-N-{4-[(difluoromethyl)sulfanyl]phenyl}propanamide]", "% of control remaining": 88.1604},
      {"smiles": "Cc1cccc2nc(C3CCN(C(=O)C(C)Cl)CC3)oc12", "note": "(stereo not drawn) [7-M12, 2-chloro-1-[4-(7-methyl-1,3-benzoxazol-2-yl)piperidin-1-yl]propan-1-one]", "% of control remaining": 63.8361},
      {"smiles": "CCOc1ccc(N2C(=O)C=CC2=O)cc1", "note": "[10-A14, 1-(4-ethoxyphenyl)-2,5-dihydro-1H-pyrrole-2,5-dione]", "% of control remaining": 23.3781},
      {"smiles": "Cc1nn(CCC(=O)N2CCSSCC2)c(C)c1[N+](=O)[O-]", "note": "[10-J05, 3-(3,5-dimethyl-4-nitro-1H-pyrazol-1-yl)-1-(1,2,5-dithiazepan-5-yl)propan-1-one]", "% of control remaining": 92.1099},
      {"smiles": "C=CC(=O)N1CCC(c2nc(C3CC3)no2)C1", "note": "(stereo not shown) [2-E09, 1-[3-(3-cyclopropyl-1,2,4-oxadiazol-5-yl)pyrrolidin-1-yl]prop-2-en-1-one]", "% of control remaining": 93.9014},
      {"smiles": "Cc1cc(-n2c(C)cc(C(=O)CCl)c2C)no1", "note": "[10-C18, 2-chloro-1-[2,5-dimethyl-1-(5-methyl-1,2-oxazol-3-yl)-1H-pyrrol-3-yl]ethan-1-one]", "% of control remaining": 106.137},
      {"smiles": "COc1cc(Cl)c(C)cc1NC(=O)C(C)Cl", "note": "(stereo not shown) [6-C15, 2-chloro-N-(4-chloro-2-methoxy-5-methylphenyl)propanamide]", "% of control remaining": 86.6054},
      {"smiles": "CC(C)NC(=O)C(C#N)=Cc1ccc(Cl)cc1", "note": "[9-C09, 3-(4-chlorophenyl)-2-cyano-N-(propan-2-yl)prop-2-enamide]", "% of control remaining": 85.3161}
    ]}
  ]
}
